TrxR1 substrate: substrates of rat thioredoxin reductase 1; purified TrxR1 substrate turnover, NADPH consumption readout; O89049; 390,000 compounds, 0.01% hits; AID 588456; Potency, µM (top dose mostly 114 µM), without a hit: at the highest dose activity change, negative = substrate turnover; also: nearly all actives have a fitted effect of over 50% in size
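Rat TrxR1, dispensed at 90 nM, was prereduced with 400 uM NADPH (final) for 5 min at ~22 deg C, then incubated with compound 15 min before 400 uM selenite. A first-read NADPH fluorescence drop versus no-compound background flagged substrates.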
Sfp inh: Sfp phosphopantetheinyl transferase inhibition; Q9F4F7; Biochemical Sfp PPTase activity, qHTS; Potency, µM, inactives show largest response in the series, negative = inhibition, usual class: inhibitors; 310,000 compounds, 3.5% hits;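 also: the enzyme is Sfp with the accession as filed and its product quenches rhodamine fluorescence; 0% = enzyme reaction without inhibitor and -100% = no enzyme wells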
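After 15 min at room temperature with compound, 15 nM Sfp received 5 uM rhodamine-CoA plus 12.5 uM BHQ-2-ybbR (50 mM Hepes pH 7.6, 10 mM MgCl2). Rate came from the fluorescence difference over 30 min, ex 525/em 598 nm.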
VDR inhibitor: blocks the human vitamin D receptor | Potency, µM, for the others: max response, negative = inhibition, usual class: inhibitors | 400,000 compounds, 0.93% hits | VDR-SRC2-3 peptide fluorescence polarization, 2 h
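VDR–SRC2-3 interaction, FP format. Cmpds 23 nl via pintool, brief spin, 2 h ambient incubation.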
IDH1 R132H inh: human IDH1 R132H inhibition | O75874 | IDH1-R132H enzyme, NADPH consumption, diaphorase/resazurin fluorescence | Potency, µM (top dose mostly 76.6 µM), inactives show at the top dose activity change, negative = inhibition, usual class: inhibitors | 390,000 compounds, 0.093% hits | AID 602179; also: nearly all actives have a fitted effect of over 65% in size
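IDH1-R132H (0.5 ug/mL) preincubated 30 min with compound, then NADPH (0.016 mM) and alpha-KG (2 mM) added; 80 min at RT, pH 7.5. Remaining NADPH coupled via diaphorase/resazurin to fluorescence (540/590 nm); concentration-response curves normalized to no-enzyme control.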
TrxR1 inh: blocks rat thioredoxin reductase 1. O89049. recombinant rTrxR1, NADPH fluorescence consumption, selenite substrate. Potency, µM (series often up to 114 µM), inactives show at the top dose activity change, negative = inhibition, hits mostly inhibitors. 390,000 compounds, 1% hits. AID 588453; also: nearly all actives have a fitted effect of over 65% in size
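Rat TrxR1 (90 nM in the dispensed reagent) was pre-reduced with 400 uM NADPH for 5 min at room temperature, then incubated with compound for 15 min. After 400 uM selenite was added, NADPH fluorescence (Ex 340/Em 450 nm) was followed for 8 min.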
PLK1 PBD inh: blocks phosphopeptide binding to human PLK1 polo-box domain; Plk1 PBD binding of FITC phosphopeptide, fluorescence polarization; AID 720504; 360,000 compounds, 2.8% hits; Potency, µM, inactives show max response, negative = inhibition, most hits filed as inhibitors; P53350; also: series mostly up to about 57 µM; nearly all actives have a fitted effect of over 65% in size
Target sequence (P53350 whole entry, looked up, the tested form may be a part): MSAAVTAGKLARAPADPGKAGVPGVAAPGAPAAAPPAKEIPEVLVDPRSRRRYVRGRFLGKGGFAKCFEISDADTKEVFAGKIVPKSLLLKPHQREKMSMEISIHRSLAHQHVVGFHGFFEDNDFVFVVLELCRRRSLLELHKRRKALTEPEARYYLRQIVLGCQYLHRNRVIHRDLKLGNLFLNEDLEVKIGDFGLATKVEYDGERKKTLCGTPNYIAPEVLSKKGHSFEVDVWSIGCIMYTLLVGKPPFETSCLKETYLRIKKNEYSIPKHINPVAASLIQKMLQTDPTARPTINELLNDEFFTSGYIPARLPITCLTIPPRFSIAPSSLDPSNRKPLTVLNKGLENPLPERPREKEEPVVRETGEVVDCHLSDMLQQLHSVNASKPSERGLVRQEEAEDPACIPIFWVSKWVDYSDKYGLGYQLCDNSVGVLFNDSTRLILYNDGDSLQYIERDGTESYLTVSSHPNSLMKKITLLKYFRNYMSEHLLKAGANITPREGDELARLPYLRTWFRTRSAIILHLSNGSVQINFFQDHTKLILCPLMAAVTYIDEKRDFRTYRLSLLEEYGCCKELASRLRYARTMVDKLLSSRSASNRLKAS
The depositor's hits bear a star; ? = inconclusive; . = no result given; ! = not active in a repeat; [ ] = remark or other dose. Only some compounds are listed: those with a hit (about 5.2% of all), similar ones and a draw of the others. Calls follow the shape of the dose curve; as a rule, active = well fitted curve in the direction sought with a large enough effect; inconclusive = small, poorly fitted or top-dose-only effect, or another doubt; inactive = no such curve, though single readings can be large; an effect the other way counts as inactive or inconclusive. Unless noted, % is scaled to controls: 0 for no effect and ±100 for the full control effect; potency is read from the fitted curve at half-maximal effect.

SMILES	TrxR1 substrate	Sfp inh	VDR inhibitor	IDH1 R132H inh	TrxR1 inh	PLK1 PBD inh
Cc1cc(C)c(NC(=O)Cn2cc(S(=O)(=O)Cc3ccccc3F)c3ccccc32)c(C)c1	-7%	.	-10%	0%	6%	.
O=C(O)CSCCc1ccccn1	11%[57.1 µM]	9%	1%	0%	14%[57.1 µM]	30µM*
CC1(C)S[C@@H]2C(C(=O)O)NC(=O)N2C1C(=O)O (stereo partly drawn)	-1%	.	.	.	8%	.
Nc1ccn([C@@H]2O[C@H](C(=O)N3CCCN(Cc4ccccc4F)CC3)[C@@H](O)[C@H]2O)c(=O)n1	.	.	.	.	.	6%
N#CC1=C(N)C(C#N)(C#N)C2(CCC3(CC2)OCCO3)C2CC3(CC=C12)OCCO3 (stereo not drawn)	6%	3%	18%	-6%	89µM*	-10%
CC1=NN(c2ccc(C)cc2)C(=O)/C1=C\c1ccc(Br)s1	-9%	-7%	-21%	-10%	-16%	-21%
CCCCn1c(N)c(N(CC)C(=O)C2=NN(c3ccccc3)C(=O)CC2)c(=O)[nH]c1=O	-2%	.	-3%	0%	-2%	5%
CCCCn1c(C)cc2c(c1=O)C1O[C@](c3ccc(OC)cc3)(Cc3cc(OC)c(OC)cc31)O2	.	-12%	.	.	.	.
O=c1[nH]c(-c2ccccn2)nc2sc(-c3ccccc3)cc12	94%[57.1 µM]	4µM*	79µM*	-2%	28%[57.1 µM]	11µM*
COC(=O)c1ccccc1C(=O)c1cccc2ccccc12	-2%	12%	-11%	12%	18%	-15%
CN(C)c1ccc(/C=C/c2ccnc3cc(Cl)cc(Cl)c23)cc1	-4%	.	.	.	33%[0.0914 µM]	.
C#CCOc1ccc(C2C(C#N)=C(N)Oc3cc(O)ccc32)cc1 (stereo not drawn)	-7%[57.1 µM]	-2%	?	4%	3%[57.1 µM]	18%
CC[C@H](C)[C@H](NC(=O)[C@H](CCC(=O)O)NC(=O)CNC(=O)[C@@H](NC(=O)[C@H](CCC(=O)O)NC(=O)[C@H](CCC(=O)O)NC(=O)[C@H](CC(C)C)NC(=O)CNC(=O)[C@@H]1CCCN1C(=O)[C@H](CCC(=O)O)NC(=O)[C@@H](N)[C@@H](C)O)C(C)C)C(=O)N[C@@H](CCC(=O)O)C(=O)N[C@@H](CCC(N)=O)C(=O)N[C@@H](CCCCN)C(=O)N[C@@H](CCC(N)=O)C(=O)N[C@@H](CC(C)C)C(=O)N[C@@H](CCC(N)=O)C(=O)O	.	-7%	-6%	.	.	.
CC(C)CCC(CCN1CCCC1)c1ccc2c(c1)OCO2 (stereo not drawn)	-13%[11.4 µM]	-21%	-1%	6%	37%[11.4 µM]	-5%
CC(Cc1n[nH]c(=S)o1)c1ccccc1 (stereo not drawn)	3%	-19%	-20%	-3%	0%	24µM*
FC(F)(F)c1ccccc1/C=N/n1c(C2CCCCC2)n[nH]c1=S	-3%	?	-10%	6%	-9%	27µM*
COc1ccccc1C(=O)NCCC(=O)N(Cc1ccco1)Cc1cccs1	-7%	-6%	-10%	3%	?	-20%
COc1ccc(C2CC(c3cccs3)=NN2C(=O)CN2CCCCC2)cc1 (stereo not drawn)	-17%[57.1 µM]	22%	11%	6%	14%[57.1 µM]	-4%
O=C(c1ccco1)N1CCN(c2ncnc3sc4c(c23)CCC4)CC1	0%	79µM*	11%	2%	?	-20%
CN1CCc2cccc3c2C1Cc1ccc(O)c(O)c1-3 (stereo not drawn)	14%[57.1 µM]	56µM*!	10µM*!	-3%	?	3%
CSc1ccccc1NC(=O)CN(C)Cc1c(O)ccc2ccccc12	-2%	-6%	?	16%	?	11µM*
Cc1ccc2[nH]c(O)c(N=Nc3ccccc3C)c2c1	8%	35µM*	?	6%	?	-5%
CCc1nn2c(=O)cc(COc3cccc(NC(=O)c4ccco4)c3)nc2s1	-8%	11%	?	-9%	?	27µM*
CCOC(=O)C1CCN(c2c(C(=O)c3ccc(OCC)cc3)cnc3ccc(OC)cc23)CC1	-5%	.	2%	0%	10%	.
NC(=O)c1c(NC(=O)c2cnccn2)sc2c1CCCC2	0%	40µM*	15%	-1%	10%[57.1 µM]	-17%
CC(=N)c1c(O)c2ccccc2oc1=O	-5%	5%	8%	3%	6%	-6%
CCCS(=O)(=O)c1nnnn1-c1cccc(OC)c1	10%	-24%	?	3%	3.5µM*	13µM*
